Assays:
Experiment in all cases: PBM binding z-score (relative to random genomic background probes); higher = stronger binding; sequences stand for … in GC…GCGATTGACAGCGTAGAATGAAGG
[1] = tested on: FXR:RXRa (NR concentration 270 nM, RXRa partner concentration 90 nM)
Method in brief: (§1)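 On custom Agilent 4×180K arrays, double-stranded probes with 34-nt variable regions carried direct-repeat seeds, single-nucleotide variants, half-site ablations or random human genomic background. Ligand-free nuclear receptor dimers were applied for 1 h, and binding was read with antibodies against each partner (one per run). Binding z-scores come from regression-normalized fluorescence, with the random background probes as reference.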

[2] = tested on: LXRa:RXRa (NR concentration 270 nM, RXRa partner concentration 90 nM)
Method in brief: as §1

[3] = tested on: LXRa homodimer (NR concentration 270 nM)
Method in brief: as §1

[4] = tested on: LXRb:RXRa (NR concentration 270 nM, RXRa partner concentration 90 nM)
Method in brief: as §1

[5] = tested on: LXRb homodimer (NR concentration 270 nM)
Method in brief: as §1

[6] = tested on: PPARa:RXRa (NR concentration 270 nM, RXRa partner concentration 90 nM)
Method in brief: as §1

[7] = tested on: PPARg:RXRa (NR concentration 180 nM, RXRa partner concentration 90 nM)
Method in brief: as §1

[8] = tested on: PPARg:RXRa 270nM:90nM, anti-RXR (NR concentration 270 nM, RXRa partner concentration 90 nM)
Method in brief: as §1

[9] = tested on: PPARg:RXRa 30nM:10nM, anti-RXR (NR concentration 30 nM, RXRa partner concentration 10 nM)
Method in brief: as §1

[10] = tested on: PPARg:RXRa 90nM:30nM, anti-RXR (NR concentration 90 nM, RXRa partner concentration 30 nM)
Method in brief: as §1

Sequence	PBM binding z-score [1]	PBM binding z-score [2]	PBM binding z-score [3]	PBM binding z-score [4]	PBM binding z-score [5]	PBM binding z-score [6]	PBM binding z-score [7]	PBM binding z-score [8]	PBM binding z-score [9]	PBM binding z-score [10]
CTCGAAAGGTCGTTTGAGGTGAGTATACGGATAA	6.16	4.77	0.74	3.96	1.09	4.99	2.46	3.47	1.38	2.14
TCTGCTAGGTCAACGATGGTCGGCTAATCTGCTA	3.06	2.14	-0.28	1.11	-0.00978	2.9	2.1	3.01	1.81	2.42
GCTTACGGGTCAAATGTTATAGCATGAATAGAAT	6.7	4.31	0.0219	4.11	0.827	5.85	6.74	6.08	3.81	5.84
CCGACTGGGGCAAAGGTTACCATTCTCAGTACGA	1.49	1.29	-0.141	2.02	-0.949	5.42	11.2	9.61	8.44	11.7
CAAACTAGGTTACCGGAAGGTCAAAGTCCGCATG	4.06	5.04	4.5	4.05	1.13	4.85	6.22	5.55	2.78	4.83
TTACCAAGGTGCGCTGAGGTCGTTGATCCAACTC	0.911	0.599	0.0298	0.588	-0.404	0.971	-0.397	-0.0544	-0.287	0.0957
GCAGACAGGTGAAACGCCGGTAACTCAGGGTGGC	-0.365	-0.144	-0.611	-0.313	-0.77	0.601	0.303	-0.0478	-0.502	-0.552
CATACAGGGTCAGCTAGGCCAGAGTCGGGACGGC	4.49	3.06	-0.0518	1.97	0.537	4.21	3.11	3.03	0.551	1.92
TGTCCAAGTTCAAAGGTAACGTAAGTATCCACAC	4.56	4.49	1.09	3.06	0.689	4.29	4	4.65	2.1	4.16
CGGCCTAGGTCAGGGCCAGTATAGGAGGAACGTT	1.39	0.731	-0.463	0.402	-1.29	1.83	0.691	0.462	-0.446	0.244
ATATGTAGGTTAGCTGGGGTCATACAGACTAGGC	5.27	5.79	2.45	4.74	0.852	5.2	6	5.38	2.74	4.94
CCTAGCAGGCCAATCTGGGTCACTCATGGCTTGA	0.761	0.933	-0.409	0.376	-1.09	2.62	1.75	1.93	0.0126	0.944
CCAGATAGGTGAGAAGGTAACTCAGCCTCGATTA	-0.0268	0.168	0.00136	0.105	-0.314	1.14	1.1	2.3	0.791	1.76
ACTATTAGTTGAGACGAGTGCAACCGATAGGTTG	-0.26	-0.238	-0.221	-0.356	-0.0624	-0.254	0.511	0.0303	-0.299	-0.303
CAGCCTAGGTCAGGGACAGTATAGGAGGAACGTT	1.72	1.1	-0.189	0.879	-0.664	2.34	1.26	1.07	0.251	0.563
TAGCCTAGGTCATGGGTCAGTATACCACGCGAAC	5.1	4	0.898	3.62	0.339	4.77	6.78	5.95	3.9	6.14
GATACATGGTCAAGGCCAGAGTACGCGTATTGAT	-0.39	-0.622	-0.276	-0.463	-0.821	-0.215	0.872	0.016	0.162	0.303
GCAAATAGGTAATACAAGGTGAAAGTCCGATTGT	2.27	2.87	0.422	0.806	-0.48	1.49	1.02	1.19	0.599	0.979
GCTGCGAGGTCAGGTTGGTCAGCTAACGGGTACG	5.45	3.46	0.305	2.93	0.482	4.38	2.49	2.99	0.517	1.75
CCAACTAGGTCACGAAAGGTCAAAGTCGAATGAC	7.46	8.21	7.89	7.27	2.78	6.63	9.92	8.01	5.92	8.18
TCTTGTAGATCAATAGAGGTCAAGAAAGTGCGCT	3.34	5.24	3.98	4.27	1.1	4.19	1.36	3.32	3.08	3.18
GCAGACAGGTGAAACGCAGGTAACTCAGGGTGGC	-0.388	0.00311	-0.515	-0.48	-1	0.864	0.383	-0.117	-0.52	-0.467
AGAATGAGGTTACCAAAGATCAGGGGAACGCTTG	1.87	6	-0.402	3.15	-0.39	3.44	2.74	2.72	1.04	2
AGAATGAAGTTATACGTAGATCAGGGAAGAAAGT	-0.499	-0.297	-0.439	-0.59	-0.391	-0.311	0.842	-0.228	0.0525	-0.163

Sequence	PBM binding z-score [1]	PBM binding z-score [2]	PBM binding z-score [3]	PBM binding z-score [4]	PBM binding z-score [5]	PBM binding z-score [6]	PBM binding z-score [7]	PBM binding z-score [8]	PBM binding z-score [9]	PBM binding z-score [10]
CGCGAAAGGTCGGTTGAGGTGAGTATACGGATAA	2.66	1.81	-0.0594	1.38	-0.0248	2.75	0.872	1.45	0.235	0.88
CCTACTGGGCCAAGGTCATTGTTCAGTCAAAGCA	2.83	3.04	1.28	2.99	-0.347	4.06	3.84	4.26	1.73	3.71
ATCTCTAGGTAACCAAGTTCAGTGACTGCCGAAC	0.544	1.09	1.07	0.872	0.838	1.24	0.732	1.15	0.402	0.958
TCTTGTAGATCAATCGAGGTTAAGAAAGTGCGCT	1.32	3.01	0.075	1.49	0.176	1.73	-0.311	1.51	2.7	2.4
CCTTACGGGTCACTGACAGGTTATAGAATTTGGA	5.11	4.02	0.265	3.45	0.0176	4.89	4.24	4.49	1.75	3.35
CCTTACGGGTCAAGGTTATAGGACGGGTGGTACG	5.27	3.82	0.302	3.28	0.221	5.05	4.55	4.69	2.05	3.36
TGTCGGAGGACACGAAAGGTCAGAGCTCGACATC	3.25	3.96	2.69	3.16	0.015	3.69	1.62	2.54	0.799	1.53
CATACAGGGTCAACTAGGCCAGAGTAGGGACGGC	6.88	4.92	0.472	4.1	0.96	5.82	6.43	5.91	2.49	4.66
AGAATGAGGTTATACGTCGATCAGGGAAGAAAGT	2.16	1.54	-0.164	1.29	0.0862	3.16	2.32	2.99	1.45	2.25
ACTGGGAGGACAAAGGTCAGAGCTACGCCAGTGA	4.45	4.69	2.01	4	1.04	5.24	8.13	7.23	5.7	7.48
CCTTACGGGTCACTCCAGGTAATAGCATCGGAGT	5.01	5.21	0.164	3.31	0.11	4.59	3.75	3.97	1.47	2.94
TCTAGCAGGCCAGAGGGTCACTTAAGAGGTACGG	1.18	0.809	-0.547	1.05	-1.09	2.4	1.58	2.96	2.13	2.57
CCTACTGGCCCAAAAAGGTCATTGATGCCGATAA	3.63	4.47	3.88	4.4	1.04	4.74	1.35	2.89	0.585	1.93
CCTCCTAGGTCATGGTCAGCTAATCTACAGTATG	3.85	2.79	0.804	2.24	0.0954	3.8	2.72	2.89	0.958	2.09
ATCGAAAGGTCGACGAGGGGAGTATACACCGTTT	4.13	3.51	0.159	2.8	1.07	4.15	2.47	2.77	0.952	1.67
ATCTCTTGGTAACCAAGTTCAGTGAATGCCGAAC	0.478	1.31	0.59	1.22	0.681	0.472	0.0645	0.369	-0.134	0.145
TTGCCTAGGTCATGGGCCAGTATACCACGCGAAC	4.71	3.43	0.623	2.49	-0.439	4.25	3.7	3.59	0.614	2.48
TCAATTAGTTGAAGGGCAACCGACGAGTCCGTTT	0.718	0.5	0.203	0.456	-0.169	0.684	0.142	2.03	3.38	2.61
CCTTACGGGTCAAGATTATAGCACGGGTGGTACG	4.99	3.15	0.00162	2.76	0.37	4.61	3.55	3.6	1.65	2.56
TCATATAGGTAAATGCTAGGTTAAAGTCCGATCT	1.18	1.82	1.14	1.05	0.0487	1.7	0.987	2.22	3.48	2.87
TCATATAGGTCAAGGTGAAAGTCGAACGATATGA	6.5	4.65	0.783	3.73	0.775	6.15	8.55	7.65	6.25	7.63
GCGACTGGGGCATCAGCAGGTTTCCATAACTTAA	-0.587	-0.452	-0.461	0.112	-0.629	0.353	0.32	0.386	-0.554	-0.228
GGAACGTGGGCATTCGAGTTGATAGCATGGCGAT	-0.541	-0.612	-0.683	-1.02	-1.01	-1.09	0.22	-0.631	-0.7	-0.858
GATACAGGGTCAGCTAGTGGCCAGAGTATGGAAA	4.54	2.31	-0.558	2.21	-0.762	4.49	3.55	3.25	0.61	1.77

From the supplement of paper PMC6555819
